Reference: PubChem BioAssay AID529 (NMMLSC, 2006)
Screen size: about 24,000 compounds; about 50 (0.2%) were called active. Another 9% or so got no clear call; they are omitted.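 Rule for the calls: active = inhibition above 50%; inconclusive = compound itself fluorescent, judged against control cell fluorescence; inactive = the rest.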 For the sample, actives were picked, then their nearest neighbours and some compounds at random.

The compounds below were run against Integrin alpha-4 (Homo sapiens) (UniProt P13612) (assay: blockers of LDV-FITC ligand binding on VLA-4 – Jurkat cells, Mn2+ activated, primary screen (AID 529;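 note: 0% = Mn2+ stimulated cells lacking compound and 100% = ligand binding without Mn2+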)). Details: LDV-FITC binding with Mn2+, flow cytometry, stronger effect = higher value, 100% = Mn2+-driven binding gain fully reversed, screened at 10 µM (by protocol).
Integrin alpha-4 (Homo sapiens), sequence (P13612 whole entry, looked up): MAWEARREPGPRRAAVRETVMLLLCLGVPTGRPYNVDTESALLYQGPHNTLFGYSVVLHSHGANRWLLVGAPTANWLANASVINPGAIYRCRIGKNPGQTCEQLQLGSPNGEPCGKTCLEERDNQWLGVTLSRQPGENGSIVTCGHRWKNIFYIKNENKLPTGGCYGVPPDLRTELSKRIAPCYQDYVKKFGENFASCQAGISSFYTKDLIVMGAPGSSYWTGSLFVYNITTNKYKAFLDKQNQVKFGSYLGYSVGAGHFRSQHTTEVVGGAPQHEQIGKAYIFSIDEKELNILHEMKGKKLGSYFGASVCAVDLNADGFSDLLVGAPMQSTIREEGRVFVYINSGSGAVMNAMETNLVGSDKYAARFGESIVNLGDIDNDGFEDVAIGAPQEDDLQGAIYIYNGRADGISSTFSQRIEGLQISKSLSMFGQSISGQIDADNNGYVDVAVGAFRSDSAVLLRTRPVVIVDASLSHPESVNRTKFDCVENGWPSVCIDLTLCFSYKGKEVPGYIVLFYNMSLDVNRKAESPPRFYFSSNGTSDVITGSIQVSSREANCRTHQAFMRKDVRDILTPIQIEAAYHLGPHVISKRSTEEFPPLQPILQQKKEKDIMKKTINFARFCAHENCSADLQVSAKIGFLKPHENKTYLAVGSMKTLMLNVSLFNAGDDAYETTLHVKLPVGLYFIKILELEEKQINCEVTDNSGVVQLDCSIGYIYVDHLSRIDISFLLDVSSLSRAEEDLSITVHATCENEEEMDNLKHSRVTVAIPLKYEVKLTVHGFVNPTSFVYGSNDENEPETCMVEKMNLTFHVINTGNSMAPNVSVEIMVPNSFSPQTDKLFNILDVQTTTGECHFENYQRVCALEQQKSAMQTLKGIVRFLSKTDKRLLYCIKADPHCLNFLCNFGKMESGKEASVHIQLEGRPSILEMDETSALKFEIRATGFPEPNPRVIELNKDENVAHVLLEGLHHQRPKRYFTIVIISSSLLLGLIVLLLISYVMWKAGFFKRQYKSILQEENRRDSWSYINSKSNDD

inhibition, inactive:
CCOC(=O)Cn1c2c(c(-c3ccccc3OC)cc1=O)CCCC2 16%
COc1ccccc1N1CCN(Cc2nnnn2CCc2ccccc2)CC1 -8%
Cc1ccc(C2CC(=O)NC(SCC(=O)OCc3ccccc3)=C2C#N)o1 (stereo not drawn) -24%
CC1=NCCN1S(=O)(=O)c1ccc(Br)c(C)c1 -21.5%
Cc1nn(C)c(C)c1S(=O)(=O)N1CCc2ccccc21 2%
CCOC(=O)N1CCC(C(N)=O)CC1 -7%
CCc1nnc(NC(=O)CSc2nnc(Cc3ccccc3)n2-c2ccc(OC)cc2)s1 -26.5%
COc1ccccc1-n1cnc2cc(C(=O)NCC3CCCO3)ccc21 (stereo not drawn) -11%
Cc1nc2nc(SCC(=O)NCc3ccco3)nn2c(C)c1Cc1ccccc1 -12.3%
O=C(Nc1ccn(Cc2ccc(F)cc2)n1)c1ccncc1 4%
COc1ccc(C2CC(c3ccc(Cl)cc3Cl)Nc3nc(N)nn32)cc1OC (stereo not drawn) -5%
O=C(Cn1nc(Cc2cccnc2)c2ccccc2c1=O)NCC1CCCO1 (stereo not drawn) -1%
O=c1ccn(Cc2ccccc2Cl)cc1 -16%
Cc1ccc(NC(=O)CN(C)S(=O)(=O)c2cnc[nH]2)cc1C 1%
CC(NC(=O)CN1CCN(Cc2ccc(Cl)cc2)C1=O)c1ccc2c(c1)OCCO2 (stereo not drawn) 4%
COc1cccc(C(CC(=O)NCCN2CCOCC2)NS(=O)(=O)c2ccc(C)cc2)c1OC (stereo not drawn) -2%
Cc1nc(NC(=O)CCC(=O)O)sc1C(=O)N(C)C -12%
CCn1c(SCC(=O)Nc2ccccc2F)nc2c(c1=O)SC(C)C2 (stereo not drawn) 3.3%
COc1cccc(NC(=O)Nc2nnc(N3CCCCC3C)s2)c1 (stereo not drawn) -4%
CCOc1ccccc1NC(=O)c1cc(S(=O)(=O)N2CCC3(CC2)OCCO3)ccc1F 8%
COC(=O)c1ccc2c(=O)n(CC3CCCO3)c(=S)[nH]c2c1 (stereo not drawn) -11%
Cc1ccc(-c2nc(CS(=O)CC(=O)NC3CCCC3)c(C)o2)cc1 (stereo not drawn) -15%
CCOCCCN1C(=O)CN(C2CCCCC2)C(=O)C1c1ccc(OCC)c(OC)c1 (stereo not drawn) 7%
Cn1c(=O)[nH]c(=O)c2c1nc(NCCCn1ccnc1)n2Cc1cccc(Br)c1 -22.5%
COc1ccc(C2CC(c3ccc(C)cc3)Nc3ncnn32)cc1 (stereo not drawn) -3.7%
CCOC(=O)N1CCN(C(=O)c2ccc3nc4cc(Cl)ccc4c(=O)n3c2)CC1 6.7%
Cc1cccc(NC(=O)CSc2nnc(NC(=O)CN3CCOCC3)s2)c1 -21%
O=C(CCn1c(=O)oc2ccccc21)Nc1ccon1 -16%
Cc1nc(CNS(=O)(=O)c2cccnc2)cs1 -1%
CCCC(=O)N1c2ccccc2NC2=C(C(=O)CCC2)C1c1ccc(F)cc1 (stereo not drawn) -5.3%
CCn1c(CSc2ncccn2)nnc1SCC(=O)N1c2ccccc2CC1C (stereo not drawn) 5.5%
O=S(=O)(Nc1ccccn1)c1ccc(Oc2ccccc2)cc1 -1.3%
CCOC(=O)c1[nH]c2c(c1C)C(=O)CC(c1ccc(N(C)C)cc1)C2 (stereo not drawn) -3%
COc1ccc(C2OC(=O)CC2C(=O)NC(C)C)cc1 (stereo not drawn) 6%
CCN(CC)S(=O)(=O)c1ccc2[nH]cc(C(=O)NCCc3ccccc3)c(=O)c2c1 2%
CCOC(=O)C1(C(F)(F)F)N=C(N(C)C)OC(N(C)C)=N1 20%
O=C(C(Cc1ccccc1)n1cccc1)N1CCN(C2CCCCC2)CC1 (stereo not drawn) 15%
O=C(NC1(C(F)(F)F)N=C2SCCN2C1=O)c1ccco1 (stereo not drawn) -21%
CCOC(=O)c1nnn(CC(=O)Nc2cccc(F)c2)c1C(=O)OCC 13.7%
O=C(O)c1cccc2c1C(=O)N(C1CCCCC1)C2 -16%
CCN(CC)CCNC(=O)Cn1cnc2sc(C)c(S(=O)(=O)N3CCOCC3)c2c1=O 0%
NC(=O)C1(N2CCCCC2)CCN(C(=O)c2ccc(C#Cc3ccccc3)o2)CC1 3%
CCOc1cc2[nH]c(=S)n(CCCN3CCCC3=O)c(=O)c2cc1OCC -5%
Clc1ccc(Cn2ncc3c(NCc4cccnc4)ncnc32)cc1 -0.5%
O=C(CN1CCN(CC(=O)Nc2ccc3c(c2)OCO3)CC1)Nc1ccc(F)cc1 14%
Cc1ccc(N2C(=O)c3oc4ccccc4c(=O)c3C2c2cccnc2)nc1 (stereo not drawn) -22%
COCCCNC(=O)c1ccc2c(c1)ncn2-c1ccccc1OC -35%
COc1ccc(Cl)cc1S(=O)(=O)N1CCN(CC(=O)C(C)(C)C)CC1 14%
CCOC(=O)c1oc2ccccc2c1NC(=O)c1cccs1 17%
COc1ccccc1Cn1c(=S)[nH]c2cc(C(=O)N3CCN(C)CC3)ccc2c1=O 15%
COc1ccc(N2C(=O)c3cccc4cccc(c34)C2=O)nn1 -1.5%
CC(C)(C)c1ccc(C(=O)NCCC(=O)NCc2ccco2)cc1 -4%
COc1ccc(NC(=O)C2CCCN(S(=O)(=O)c3cccc4cccnc34)C2)cc1 (stereo not drawn) 0%
Cc1cccc2c1N(CC(=O)OC(C)C)C(=O)C2=O 10.7%
Cc1cc(NC(=O)CSCc2nc(-c3cccc(Cl)c3)oc2C)no1 5%
O=C(NCc1ccccn1)c1cnc2sccn2c1=O -2%
CC(NC(=O)COc1ccccc1)C(=O)NC1=NCCS1 (stereo not drawn) -18.5%
COc1ccc(C2C(C(=O)Nc3ccccc3OC)=C(C)Nc3nnnn32)c(OC)c1 (stereo not drawn) 3%
CCOC(=O)c1cccc(NC(=O)CCc2c(C)nc3ncnn3c2C)c1 10%
CCCCOC(=O)Nc1nccs1 15.3%
CCOC(=O)N1CCC(NC(=O)c2cnn3ccccc23)CC1 2.5%
CCN(CCCNC(=O)C1CCN(S(=O)(=O)c2cnc[nH]2)CC1)c1ccccc1 0%
CCCn1cc(SCC(N)=O)c2ccccc21 -4%
CCC(C)Sc1nnc(-c2c[nH]c3ccccc23)n1CCOC (stereo not drawn) 10%
O=C(c1ccc2c(c1)N(Cc1ccc(F)cc1)C(=O)CS2)N1CCOCC1 -5%
CCOc1ccccc1NC(=O)C1CCC(CNc2c(N3CCOCC3)c(=O)c2=O)CC1 (stereo not drawn) 2%
N#CC1=C(N)Oc2cc(O)ccc2C1C1CCCCC1 (stereo not drawn) -8%
O=C(O)C1CCN(S(=O)(=O)N2CCOCC2)CC1 0%
OCc1n[nH]c(CO)n1 2%
O=C(CC(Cc1ccccc1)C(=O)O)NCCc1ccc2c(c1)OCO2 (stereo not drawn) -16%
Cc1cc(C)cc(N(CC(=O)NCC2CCCO2)S(=O)(=O)c2c(C)noc2C)c1 (stereo not drawn) -10%
COc1cc2c(cc1OC)C(c1ccc(C)o1)CC(=O)N2 (stereo not drawn) 3%
O=S1(=O)CCN2C(=N1)SC1=C2CCN(Cc2ccccc2)C1 4%
O=C(NCc1ccc2c(c1)OCO2)c1cc2c(s1)CS(=O)(=O)C2 -4%
CCCOc1ccc(C2c3c(oc4cc(C)c(C)cc4c3=O)C(=O)N2CCCN2CCOCC2)cc1 (stereo not drawn) 1%
CCOc1ccc(N(CC(=O)OC)S(=O)(=O)c2c(C)noc2C)cc1 13%
CCOC(=O)CSc1nnc(CNC(=O)c2ccco2)n1-c1ccc(F)cc1 14%
Cc1cc(N2C(=O)c3ccc(C(=O)NCc4ccccc4)cc3C2=O)no1 3%
N#CCCn1cnc2ccccc21 -16.5%
Cc1ccccc1C(=O)NCCN=C1NS(=O)(=O)c2ccccc21 -4%
CC1CCCCC1NC(=O)CCS(=O)(=O)c1cccc2nonc12 (stereo not drawn) 12%
CCC(C)(C(=O)NC1CCCC1)N(C(=O)CNC(C)=O)c1ccc(C)cc1 (stereo not drawn) -12%
CCOC(=O)N1CCC(NC(=O)CN2C(=O)COc3ccc(C(C)(C)C)cc32)CC1 7%
CCc1nnc(NC(=O)CCC(=O)O)s1 -11%
CCOC(=O)N1CCN(C(=O)c2cnc3n(c2=O)CCS3)CC1 -8%
O=C(c1ccccc1)c1cccn1CC(=O)N1CCN(c2ccc(F)cc2)CC1 49%
CN(C(=O)C1CCOC1)c1nnc(-c2cccnc2)s1 (stereo not drawn) -8%
Cc1ccc(NC(=O)C2CCCN(S(=O)(=O)c3c(C)noc3C)C2)c(C)c1 (stereo not drawn) -21%
Cc1cccn2c(=O)c3cc(C(=O)N4COCC4(C)C)n(C)c3nc12 -28%
CCCCOc1ccc(C(=O)NCc2ccco2)cc1 -20.5%
O=C(CCCN1C(=O)C2C3C=CC(C3)C2C1=O)N1CCN(c2ccccc2)CC1 (stereo not drawn) 21%
CCOc1ccc(Cn2nnc(C(=O)NCc3ccccc3)c2N)cc1 -1%
COc1ccc(NC(=O)c2c(SC)nsc2SC)cc1 -23%
CCOC(=O)N1CCN(C(=O)CSc2nnc(-c3c[nH]c4ccccc34)n2CCOC)CC1 9%
COc1ccccc1C(=O)NCCn1cc(SCC(=O)NCc2ccco2)c2ccccc21 -4%
CCCOC(=O)c1[nH]c2c(c1C)C(=O)CC(c1cc(OC)c(OC)c(OC)c1)C2 (stereo not drawn) -2%
CCOc1ccc(OCC)c(NC(=O)CN(C)S(=O)(=O)c2cccc3nsnc23)c1 5%
CCn1cc(C(=O)N2CC=C(c3ccccc3)CC2)c(=O)c2ccc(C)nc21 4%
